Screening results from PubChem BioAssay.
CCHFV vOTU inh: CCHFV vOTU protease inhibitors, primary screen, biochemical, Pep-AMC substrate, fluorescence; Crimean-Congo hemorrhagic fever virus L polyprotein viral ovarian tumor (vOTU) protease …; inhibition, % at 11.5 µM; 370,000 tested, 0.55% active; in the data active = inhibition above about 30%
ugtP null kill: growth inhibition of ugtP-null S. aureus, primary screen, RN4220 ugtP deletion, OD600. 16 h. growth inhibition, % (test concentration not listed). 330,000 tested, 0.54% active. AID 1259309, 2017; in the data active = growth inhibition above about 68%
BJeLR viability: MLPCN primary cell-based screen for lethality selective to Ras in HRASV12 cells. BJeLR (HRASV12) viability, CellTiter-Glo ATP luminescence, 48 h. inhibition, % (no concentration beside the values). 300,000 tested, 0.17% active. AID 1554, 2009; in the data active = inhibition above about 50%; inconclusive = no clear call, values can overlap the other calls
Sa RN4220 lethal: growth inhibition of S. aureus RN4220, primary screen, OD600; 330,000 tested, 0.33% active; 16 h; inhibition, % (concentration not given with the values); in the data active = inhibition above about 85%
PfHsp40 yeast: rescue of yeast from PfHsp40 toxicity, primary screen, S. cerevisiae, ATP luminescence | S. cerevisiae expressing PfHsp40, growth rescue | growth rescue, % at 12.5 µM | 340,000 tested, 0.68% active | AID 504582, 2011; in the data active = growth rescue above about 28%, passing the limit was not always enough; inconclusive = no clear call, values can overlap the other calls;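 note: yeast W303a lacking pdr1 and pdr3 grown in galactose medium; growth measured after three days at 30 °C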
A number is an active result; ! = a repeat was not active. In the library only some 1.6% were active in any assay of this set; here they are far more common.

O=C1c2cc(Br)ccc2N(Cc2ccc(Br)cc2)S(=O)(=O)C1c1cc(Cl)c(Cl)cc1[N+](=O)[O-] (stereo not drawn) was read as PfHsp40 yeast 143.
`O=C(Nc1ccccc1-c1nnn(CC(=O)N2CCOCC2)n1)c1ccccc1F` gave CCHFV vOTU inh inactive, ugtP null kill inactive, BJeLR viability inactive, Sa RN4220 lethal inactive and PfHsp40 yeast 41.8.
For Cc1nn(-c2ccccc2)c(Cl)c1CN(C(=O)CCl)c1ccc(Cl)cc1 the results were CCHFV vOTU inh inactive, ugtP null kill inactive, BJeLR viability 133, Sa RN4220 lethal inactive and PfHsp40 yeast inactive.
CCOC(=O)[C@@H]1[C@H]2COc3ccccc3[C@H]2N2C(=O)N(c3ccc(C(F)(F)F)cc3)C(=O)[C@]12C was read as CCHFV vOTU inh inactive, BJeLR viability inactive and PfHsp40 yeast 92.2.
`Cc1ccccc1C(=O)Nc1scc(-c2ccc(Br)cc2)c1C(=O)O` gave CCHFV vOTU inh inactive, ugtP null kill inactive, BJeLR viability inactive, Sa RN4220 lethal inactive and PfHsp40 yeast inactive.
Screening COc1ccc(C(=O)Nc2nc3ccccc3s2)c(OC)c1 returned CCHFV vOTU inh inactive, BJeLR viability 53.4 and PfHsp40 yeast inactive.
Screening O=c1[nH]c(-c2ccccc2)nn1-c1ccc(Br)cc1Br returned CCHFV vOTU inh inactive, ugtP null kill inactive, BJeLR viability inactive, Sa RN4220 lethal inactive and PfHsp40 yeast 35.
Screening CC1CCC2[C@@H](C)C(=O)OC3O[C@]4(C)CCC1C32OO4 (stereo partly drawn) returned CCHFV vOTU inh inactive, ugtP null kill inactive, BJeLR viability inactive, Sa RN4220 lethal inactive and PfHsp40 yeast 110.
Screening Cc1nc(-c2ccccn2)nc(N(C)c2ccccc2)c1Cl returned CCHFV vOTU inh inactive, ugtP null kill inactive, BJeLR viability inactive, Sa RN4220 lethal inactive and PfHsp40 yeast 179.8.
Screening COc1ccc(C=C2C=C(C(C)(C)C)C(=O)C(C(C)(C)C)=C2)cc1OC returned CCHFV vOTU inh inactive, BJeLR viability 80 and PfHsp40 yeast inactive.
CN(C)CCOc1ccc(-c2c(-c3ccsc3)sc3ccccc23)cc1 was read as CCHFV vOTU inh inactive and PfHsp40 yeast 91.
CC(/C=N/n1c(COc2ccccc2)n[nH]c1=S)=C\c1ccccc1 was read as CCHFV vOTU inh inactive, BJeLR viability inactive and PfHsp40 yeast 66.6.
For CCOc1cc(C=NNC(=O)C(=O)NCc2cccnc2)ccc1O the results were ugtP null kill inactive and Sa RN4220 lethal inactive.
Screening CC1CN(C(C)CO)C(=O)c2cccc(NS(=O)(=O)c3ccc(F)cc3)c2OC1CN(C)Cc1ccc(Cl)c(Cl)c1 (stereo not drawn) returned ugtP null kill inactive and Sa RN4220 lethal inactive.
Screening O=C(NC(NC(=S)Nc1ccc(Cl)cc1Cl)C(Cl)(Cl)Cl)c1cccc([N+](=O)[O-])c1 (stereo not drawn) returned CCHFV vOTU inh inactive, ugtP null kill inactive, BJeLR viability inactive, Sa RN4220 lethal 87.3 and PfHsp40 yeast inactive.
O=c1c2cc(Cl)ccc2nc(-c2ccccc2Cl)n1O was read as CCHFV vOTU inh inactive, ugtP null kill inactive, BJeLR viability inactive, Sa RN4220 lethal inactive and PfHsp40 yeast inactive.
Screening O=C(OCCN1CCCCC1)C1(c2ccccc2)CCCC1 returned CCHFV vOTU inh inactive, BJeLR viability inactive and PfHsp40 yeast inactive.
Cc1cc2c(C)nc(NN=Cc3ccc(F)cc3)nc2o1 was read as ugtP null kill inactive and Sa RN4220 lethal inactive.
Screening CCc1cc(-c2n[nH]c(C)c2Oc2ccc(C(C)C)cc2)c(O)cc1O returned CCHFV vOTU inh inactive, ugtP null kill 98.9, BJeLR viability inactive, Sa RN4220 lethal 86.4 and PfHsp40 yeast inactive.
Screening CC1(Cc2cc(Cl)ccc2C(F)(F)F)C(=O)Nc2ccc(-c3ccc(F)c(Cl)c3)cc21 (stereo not drawn) returned CCHFV vOTU inh inactive.
`CCC(=O)NN=Cc1ccc(-c2ccc([N+](=O)[O-])cc2)o1` gave ugtP null kill inactive and Sa RN4220 lethal inactive.
For CC(=O)Nc1ccc(/C=N/Nc2nc3ccccc3[nH]2)cc1 the results were CCHFV vOTU inh inactive, BJeLR viability 67 and PfHsp40 yeast inactive.
CCOC(=O)C(=O)Cc1nc(OCc2ccccc2)cc(OCc2ccccc2)n1 was read as CCHFV vOTU inh inactive, ugtP null kill inactive, Sa RN4220 lethal inactive and PfHsp40 yeast inactive.
CCc1oc2ccccc2c1C(=O)c1cc(Br)c(O)c(Br)c1 was read as CCHFV vOTU inh inactive, BJeLR viability inactive and PfHsp40 yeast 259!.
Screening CCN1C(=O)C2C(c3ccc(-c4ccc(Cl)c(Cl)c4)cc3)N[C@@](Cc3ccccc3)(C(=O)OC)C2C1=O (stereo partly drawn) returned ugtP null kill inactive and Sa RN4220 lethal inactive.
For O=C1/C(=C\c2cc([N+](=O)[O-])ccc2O)SC(=S)N1Cc1ccc(Cl)cc1 the results were CCHFV vOTU inh inactive, ugtP null kill inactive, BJeLR viability inactive, Sa RN4220 lethal 88 and PfHsp40 yeast inactive.
